Screening results: PubChem BioAssay, National Center for Advancing Translational Sciences (NCATS)
ELG1 genotox = qHTS screen for small molecules that induce genotoxicity in human embryonic kidney (HEK293T) cells expressing luciferase-tagged ELG1; HEK293T ELG1-luciferase reporter, luminescence, 16 h; Potency, µM (highest dose often 46 µM), for inactives: at the top dose activity change, positive = activation, usual class: activators; 330,000 tested, 1.3% active; AID 504466, 2011; note: % of control where 0% means no effect; nearly all actives have a fitted effect of over 60% in size
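ELG1-luciferase HEK293T cells, 2,000/well; compound pinned in; 16 hr, 37 °C, 5% CO2; ONE-Glo, 30 min RT; luminescence on CCD imager.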
Rab9 promoter act = qHTS Assay for Rab9 Promoter Activators. Huh7 Rab9 promoter-luciferase reporter, luminescence, 24 h. Potency, µM (titrated, usually from 9.22 µM), inactives show top-dose activation, negative = inhibition, actives largely listed as activators. 320,000 tested, 2.8% active. AID 485297, 2010; note: % of control where 0% means no effect; nearly all actives have a fitted effect of over 60% in size
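Rab9 promoter-driven luciferase in stably transfected Huh7 cells; 1500 cells/well rested 2 h, exposed to compound in DMSO for 24 h at 37 °C, 5% CO2. Luminescence read 10 min after adding luciferase reagent at ambient temperature.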
NPC1 prom act = qHTS Assay for NPC1 Promoter Activators. Potency, µM (titrated, usually from 9.22 µM), inactives show at the highest dose activation, hits mostly activators. Huh7 NPC1 promoter luciferase reporter, 24 h. 320,000 tested, 2.4% active; note: % of control where 0% means no effect; nearly all actives have a fitted effect of over 60% in size
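Luminescence read-out of NPC1 promoter-driven luciferase in stably transfected Huh7 cells; compounds delivered in DMSO and left 24 h at 37C, 5% CO2, qHTS titration format.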
Luc counter = Counterscreen for Luciferase (Kinase-Glo TM) Inhibition. 200,000 tested, 0.28% active. AID 1379, 2008. Potency, µM (titrated, usually from 38.3 µM), inactives show at the top dose activity change, negative = inhibition, usual class: inhibitors. Luciferin 4-monooxygenase (Photuris pensylvanica), Q27757. Kinase-Glo luciferase, ATP luminescence, 8 min; note: % is set by controls: 0 for no effect and ±100 for the full control effect; nearly all actives have a fitted effect of over 60% in size
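Recombinant Kinase-Glo luciferase, 10 uM ATP (linear range), luciferin; imidazole pH 7.2 / KCl / MgCl2 / Tween / BSA buffer; 8 min RT; luminescence.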
SMN2 splice up = qHTS Assay for Enhancers of SMN2 Splice Variant Expression | Potency, µM (series often up to 46.1 µM), for the others: at the highest dose activity change, positive = activation, actives largely listed as activators | HEK293 SMN2-luciferase splicing reporter, luminescence, 30-36 h | AID 1458, 2008 | 210,000 tested, 2.8% active; note: % of control where 0% means no effect; nearly all actives have a fitted effect of over 55% in size
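HEK293 cells carry an SMN2 minigene-luciferase reporter in which exon 7 inclusion puts luciferase in frame. Cells were seeded at 2000 cells/well, attached for 10-12 hours, then exposed to compounds for 30-36 hours at 37C before ONE-Glo luminescence.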
FLuc counter = qHTS profiling assay for firefly luciferase inhibitor/activator using purifed enzyme and Km concentrations of substrates (counterscreen for miR-21 project); Luciferin 4-monooxygenase (Photinus pyralis), P08659; purified FLuc, Km substrates, luminescence inhibition; Potency, µM (series often up to 57.5 µM), inactives show at the highest dose activity change, negative = inhibition, usual class: inhibitors; 360,000 tested, 6.9% active;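 note: plate controls were vehicle for no effect and reference inhibitor for full effect; nearly all actives have a fitted effect of over 55% in size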
Target sequence (P08659 whole entry, looked up): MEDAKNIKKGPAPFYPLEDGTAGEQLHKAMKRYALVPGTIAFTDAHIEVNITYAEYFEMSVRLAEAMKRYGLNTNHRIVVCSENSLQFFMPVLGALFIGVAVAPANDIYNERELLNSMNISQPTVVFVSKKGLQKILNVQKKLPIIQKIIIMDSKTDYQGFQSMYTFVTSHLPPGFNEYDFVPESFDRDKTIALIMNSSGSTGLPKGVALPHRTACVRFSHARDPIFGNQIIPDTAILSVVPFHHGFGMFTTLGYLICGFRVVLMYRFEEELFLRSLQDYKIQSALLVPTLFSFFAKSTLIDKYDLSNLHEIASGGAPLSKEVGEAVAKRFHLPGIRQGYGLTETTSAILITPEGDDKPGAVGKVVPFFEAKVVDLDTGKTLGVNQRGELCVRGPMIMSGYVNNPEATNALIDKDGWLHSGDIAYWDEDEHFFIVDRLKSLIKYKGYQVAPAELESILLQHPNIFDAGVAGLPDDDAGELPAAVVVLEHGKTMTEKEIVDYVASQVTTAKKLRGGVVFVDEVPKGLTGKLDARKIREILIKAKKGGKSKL
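Purified P. pyralis luciferase, 10 nM final, with Km-level 10 uM D-luciferin and 10 uM ATP in 50 mM Tris acetate pH 7.5, 10 mM Mg acetate, 0.01% Tween-20, 0.05% BSA; 6-point qHTS titration about 60 µM downward; luminescence read.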
Numbers without * were called inactive; u = inconclusive; x = not tested or not shown; ! = a repeat was not active; [ ] = another dose, or the depositor's remark. An excerpt weighted towards active compounds, which were near 7.5% of everything screened. Calls come from the whole dose curve; as a rule, active = well fitted curve in the direction sought with a large enough effect; inconclusive = small, poorly fitted or top-dose-only effect, or another doubt; inactive = no such curve, though single readings can be large; an effect the other way counts as inactive or inconclusive. Potency is the fitted concentration of half-maximal effect.

SMILES	ELG1 genotox	Rab9 promoter act	NPC1 prom act	Luc counter	SMN2 splice up	FLuc counter
COc1cccc(/C=C2\Oc3cc(OCC(=O)N4Cc5ccccc5C[C@H]4C(=O)O)ccc3C2=O)c1	0.0%	-1.4%	0.3%	x	x	3.01µM*
COc1cccc(NC(=O)c2cnc(SCC(=O)N3CCCc4ccccc43)n(C)c2=O)c1	x	x	x	x	x	-13.6%
Cn1c(=O)c2c(SCC(=O)Nc3ccccc3C(F)(F)F)nc(C3CCCC3)nc2n(C)c1=O	x	x	x	x	x	2.9%
CCC1CCCCN1C(=O)COc1ccc2c(c1)OCO2 (stereo not given)	8.1%	4.2%	0.7%	x	x	-0.6%
Cc1cc(C(=O)CSc2nnc(Nc3ccccc3)s2)c(C)n1CC1CCCO1 (stereo not given)	-4.0%	12.1%	2.5%	0.6%	-19.7%	10.7µM*
Cc1c(C(=O)Nc2ccc(F)c(C(F)(F)F)c2)sc2nc(-c3ccccc3)cn12	x	x	x	x	x	-1.1%
CC(C)COC[C@H](CN(Cc1ccccc1)c1ccccc1)N1CCCC1	x	x	x	-1.4%[17.1 µM]	-11.1%[20.6 µM]	x
Cc1ccc(CN=c2c([N+](=O)[O-])nn(-c3ccc4c(c3)OCCO4)n2O)cc1	u	u	u	-7.6%	x	12µM*
COc1ccc(NCc2nc3ccccc3n2CCOc2ccc(C)cc2)cc1	u	13.7%	15.9%	1.8%	-23.1%	u
O=C(Nc1ccc2c(c1)C(=O)N(CC1CCCO1)C2=O)c1ccc(Cl)c(Cl)c1 (stereo not given)	14.5%	-13.0%	-8.2%	-1.6%	-77.7%	5.36µM*
CCn1c(-c2ccco2)nc2ccccc21	28.4%	18.2%	22.5%	-15.1%	9.3%	19µM*
Nc1nc(-c2c[nH]c3ccccc23)cs1	-1.8%	u	11.8%	-6.6%	u	u
O=C(OCC(=O)N(C1CCCCC1)C1CCCCC1)c1ccc(O)cc1	-1.9%	2.6%	-2.0%	x	x	3.5%
Cn1c(CSc2nc3ccccc3s2)n[nH]c1=S	-8.0%	2.3%	-2.5%	2.5%	17.9%	-12.6%
COc1cc(/C=N/n2cnnc2)ccc1OCc1ccccc1	3.6%	-17.0%	-2.7%	-4.9%	7.9%	-12.5%
CCN1CCN(c2cc(C)c3cc(NC(=O)CCC(=O)N4CCN(c5ccccc5)CC4)ccc3n2)CC1	-3.0%	2.0%	-4.9%	x	x	u
CSc1ncc(C(=O)Nc2cc(Cl)ccc2C)c(-c2ccccc2)n1	x	x	x	x	x	-6.5%
CCOc1ccc(Br)cc1C(=O)N/N=C/c1cccc(C)n1	1.0%	-2.1%	1.0%	x	x	2.3%
CCc1c(-c2ccccc2)nc2nc(C)c(C)nn12	13.0%	6.8%	1.9%	-1.5%	-17.3%	u
C=CCNc1cc(F)ccc1S(=O)(=O)NCC=C	0.9%	x	x	x	x	x
COc1ccc(N2Cc3ccc(OC)c(OC)c3C2=O)cc1	10.3µM*	u	2µM*	x	x	4.78µM*
CCC(=O)Oc1ccc(C(=O)Nc2cccc(C(=O)NCC(C)C)c2)cc1	-1.3%	-9.2%	-4.3%	3.4%	x	13.5µM*
Cc1ccc(OCC(=O)Nc2nnc(S(=O)(=O)N3CCCCCC3)s2)cc1	-3.0%	-8.3%	-1.4%	x	x	9.53µM*!
CC(=O)N1N=C(c2cccc(Cl)c2)OC1c1ccc(C(C)C)cc1 (stereo not given)	18.4µM*	23.1%	16.5%	-0.1%	4.2%	23.9µM*
CN(CC(=O)Nc1cccc(F)c1)C(=O)CCCNC(=O)c1ccc(Cl)cc1	13.2%	u	u	x	x	12µM*
SMILES	ELG1 genotox	Rab9 promoter act	NPC1 prom act	Luc counter	SMN2 splice up	FLuc counter
COc1ccc(-c2csc(NC(=O)C3CCCO3)n2)cc1 (stereo not given)	u	3.98µM*	u	0.6%	2.7%	21.3µM*
COC(=O)C(Cc1ccc(O)cc1)N1Cc2ccccc2C1=O (stereo not given)	u	1.78µM*	3.98µM*	x	x	15.1µM*
CC(=O)c1ccc(N=Nc2c(C)[nH]n(-c3ccccc3)c2=O)cc1	-1.9%	13.4%	15.7%	x	x	-14.6%
CC1CCc2sc(C(=O)NNC(=S)NCC3CCCO3)cc2C1 (stereo not given)	8.2%	20.3%	-1.8%	x	x	-16.3%
Cc1cccc(C)c1-n1c(C)cc(/C=N/NC(=O)c2ccncc2)c1C	2.8%	-0.3%	0.0%	-0.7%	1.6%	-22.7%
CCOc1ccccc1NS(=O)(=O)c1cnc(N)nc1	x	x	x	x	x	-1.9%
O=C1c2ccccc2C(=O)C1c1ccc(Br)cc1	u	10.2%[1.84 µM]	u	x	x	6.01µM*
Cc1[nH]n(-c2ccccc2)c(=O)c1N=Nc1ccc(Cl)cc1	-1.8%	13.3%	22.9%	x	x	-18.5%
CN(CC(=O)Nc1cccc(F)c1)C(=O)CCNC(=O)c1ccc(Br)cc1	13.6%	25.1%	8.2%	x	x	u
COc1ccc(OCCOc2ccc(C)nc2[N+](=O)[O-])cc1	u	u	u	-4.3%	u	23.9µM*
CCCCOC(=O)Nc1ccc(N(C)C)cc1	9.2µM*	2.82µM*	3.98µM*	-10.6%	11.2µM*	3.01µM*
Cc1ccc(NC(=O)c2ccc(F)cc2)cc1S(=O)(=O)N1CCCCCC1	-10.1%	-9.9%	2.7%	3.6%	-35.9%	u
Cc1ccc(-c2cc3c(N=O)c4ccccc4c-3n[nH]2)cc1	u	u	2.1%	10µM*	-89.8%	0.0953µM*
COCCN(C(=S)Nc1ccc(C)cc1)C(C)c1ccco1 (stereo not given)	1.3%	-0.8%	-0.1%	x	x	13.5µM*
O=C(N/N=C/c1ccc(Br)cc1)c1ccc(Br)o1	u	3.16µM*	u	-7.9%	11.2µM*	4.26µM*
O=C(/C=C/c1ccc2c(c1)OCCCO2)c1ccccc1O	16.4µM*	1.78µM*	3.16µM*	u	u	0.269µM*
Cc1ccc(/C=N/NC(=O)Nc2ccccc2)o1	u	3.16µM*	2.51µM*	2.1%	11.2µM*	10.7µM*
COc1ccccc1C(=O)Nc1cccc2cccnc12	7.7%	u	23.6%	x	x	16.9µM*
NC(=O)[C@H]1CC2(CC(c3cccc(NC(=O)COc4ccc(Cl)cc4)c3)=NO2)CN1C(=O)c1ccc(Cl)cc1 (stereo not given in full)	-17.5%	-5.0%	-0.2%	x	x	7.57µM*
CCC(Oc1ccc(F)cc1)C(=O)Nc1nc(-c2ccc(F)cc2)ns1 (stereo not given)	x	x	x	x	-84.3%	-21.7%
O=C(Nc1nc(-c2ccc(Cl)s2)cs1)c1cccs1	7.5%	27.2%	u	1.4%	5.1%	10.7µM*
CC1=C(C(=O)Nc2ccc(Cl)cc2)C(C(C)C)n2nc(SCc3ccc(Cl)cc3)nc2N1 (stereo not given)	x	x	x	x	0.6%	0.9%
O=C(Nc1nc(-c2ccccc2)cs1)c1cccs1	3.6%	3.55µM*	u	x	x	8.49µM*
Cc1[nH]n(-c2ccccc2)c(=O)c1N=Nc1ccc(C(N)=O)cc1	0.4%	-0.1%	0.3%	x	x	u
COc1ccc2oc(=O)c(-c3csc(Nc4cccc(O)c4)n3)cc2c1	-0.1%	-2.2%	11.0%	-2.5%	u	1.69µM*
